Mcl1-Bid inh: disrupts binding of human Mcl-1 to Bid peptide; Q07820; TR-FRET Mcl-1/Bid-Dy647 peptide binding, 1536-well; inhibition, % at 21.7 µM; 220,000 tested, 0.97% active; AID 1021;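 active = compounds that cut the binding signal by more than half at the single screening dose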;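 also: His-tagged Mcl-1 with europium anti-His antibody binding Bid BH3 peptide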
Target sequence (Q07820 whole entry, looked up): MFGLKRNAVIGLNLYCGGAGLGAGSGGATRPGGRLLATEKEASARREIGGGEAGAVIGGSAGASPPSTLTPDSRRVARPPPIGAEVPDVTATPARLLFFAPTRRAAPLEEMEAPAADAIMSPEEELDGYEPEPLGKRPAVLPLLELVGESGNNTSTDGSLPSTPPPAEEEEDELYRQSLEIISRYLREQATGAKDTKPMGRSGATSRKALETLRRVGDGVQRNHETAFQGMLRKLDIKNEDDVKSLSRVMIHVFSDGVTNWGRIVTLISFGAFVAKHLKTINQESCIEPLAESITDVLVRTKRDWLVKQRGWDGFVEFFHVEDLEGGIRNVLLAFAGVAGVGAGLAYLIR
m-calpain inh: inhibitors of pig calpain II. inhibition, % at 16 µM. 220,000 tested, 0.37% active. purified calpain II, fluorogenic peptide substrate, 30 min;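 active = inhibition above about 50%, limit read from the data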
Mcl-1 Bim block: disrupts Bim peptide binding to human Mcl-1; Bead-based flow cytometry, Bim peptide-Mcl-1 binding; inhibition, % at 10 µM; 190,000 tested, 0.1% active; AID 1009; in the data active = inhibition above about 40%
14-3-3 Bad PPI: disrupts binding of bovine 14-3-3 zeta to phospho-Bad peptide. P63103. TR-FRET 14-3-3zeta/Dy647-pBad peptide displacement, 1 h. inhibition, % at 21.7 µM. 220,000 tested, 0.71% active. AID 781;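 active = inhibition above about 70%, limit read from the data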
Target sequence (P63103 whole entry, looked up): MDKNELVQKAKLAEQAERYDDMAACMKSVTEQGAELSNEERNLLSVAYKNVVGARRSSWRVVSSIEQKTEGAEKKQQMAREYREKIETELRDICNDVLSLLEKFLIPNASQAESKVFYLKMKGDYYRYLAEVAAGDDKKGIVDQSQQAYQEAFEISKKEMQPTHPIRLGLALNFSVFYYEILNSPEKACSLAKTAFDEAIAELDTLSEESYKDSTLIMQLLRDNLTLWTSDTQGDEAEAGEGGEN
NCF1 inh: p47phox (human) inhibition. AID 1274. 220,000 tested, 0.53% active. P14598. inhibition, % at 24.7 µM. p47phox/p22phox peptide binding, fluorescence polarization, 2 h;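 active = inhibition above about 30%, limit read from the data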
Mcl1-Noxa inh: Mcl-1/Noxa interaction inhibition; Q07820; inhibition, % at 21.7 µM; 220,000 tested, 1.5% active; AID 1022; TR-FRET Mcl-1/Noxa peptide binding, 2 h;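 active = compounds that cut the protein-peptide binding signal by more than 50% relative to plate controls in a single-dose test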;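 also: His-tagged Mcl-1 with rhodamine Noxa BH3 peptide and terbium anti-His antibody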
Numbers stand for hits; – = inactive; · = not tested or not shown; [ ] = dose if it differs, or a comment. Only some compounds are listed: those with a hit (about 3.4% of all), similar ones and a draw of the others.

SMILES	Mcl1-Bid inh	m-calpain inh	Mcl-1 Bim block	14-3-3 Bad PPI	NCF1 inh	Mcl1-Noxa inh
CCS(=O)(=O)c1ccc(O)c(NC(=O)NC2CCCCC2)c1	–	–	·	–	–	–
O=C1C2C3C=CC(C2C(=O)N1CCCO)C1C2C(=O)N(CCCO)C(=O)C2C31 (stereo unspecified)	63	–	–	–	–	–
COC(=O)c1ccc2nc(NC(=O)C(C)(C)C)sc2c1	–	91	–	–	–	–
CCOC(=O)C1(Cc2ccc(Cl)cc2)CCN(C(=O)c2ccoc2)CC1	–	–	–	–	–	–
Cc1nn(Cc2ccccc2)c(C)c1NC(=O)CSc1nc(-c2ccccc2)nc2c1cnn2-c1ccccc1	80	–	–	–	32	–
O=C(CSc1ccsc1[N+](=O)[O-])N1CCN(c2ccc(Cl)cc2)CC1	–	–	–	–	–	95.3
COc1cnn(-c2ccc(C)cc2)c(=O)c1SCc1ccccc1	–	–	–	–	–	–
O=C(O)c1ccc(-n2cccc2/C=C2/NC(=O)N(c3ccccc3)C2=O)cc1	–	–	·	–	–	72
COC(=O)c1ccc2nc(NC(=O)C3CCCCC3)sc2c1	–	–	–	–	–	–
CC(=C/c1ccccc1)/C=C1/SC(N2CCOCC2)=NC1=O	64	–	–	–	–	–
CN(C)c1ccc(C(CNC(=O)c2ccccc2F)c2c[nH]c3ccccc23)cc1 (stereo unspecified)	–	–	–	–	–	66
Fc1ccc(CO/N=C2\CCCc3nonc32)cc1	–	–	–	–	–	–
O=C(NCCN1CCN(c2ccccc2)CC1)C1CCN(S(=O)(=O)c2cccc3nsnc23)CC1	–	–	–	–	–	–
COc1cc(/C=C2\SC(=N)N(c3ccc(F)cc3)C2=O)ccc1O	–	–	–	–	–	53.2
Cc1n[nH]c(C)c1CCN(C)Cc1cn(C)nc1-c1ccccc1F	–	–	–	–	–	–
CCCC1COC(Cn2cncn2)(c2ccc(C)cc2)O1 (stereo unspecified)	–	–	–	88.0	–	–
CC1Cc2nc(SCC(=O)N3CCc4ccccc43)n(C)c(=O)c2S1 (stereo unspecified)	–	–	–	–	34.5	–
CSc1nc(NCCOCCO)c2sc3nc(-c4ccco4)c4c(c3c2n1)CCC4	–	–	–	–	–	96
CN(C)N1C(N)=C(C#N)C(c2cccnc2)C2=C1CC(C)(C)CC2=O (stereo unspecified)	62	–	–	–	–	–
CCCCc1ccc(NC(=O)C2CCCO2)cc1 (stereo unspecified)	–	53	–	–	–	–
Cc1ccc(NC(=S)N(Cc2ccco2)C2CCN(C(C)C)CC2)cc1	–	–	–	–	–	–
Cc1cc(C)c2c(c1)c(C)cc1nnc(SCC(=O)c3cccs3)n12	–	–	–	73.0	–	–
Cc1cccnc1Nc1nc(-c2ccc(O)c(O)c2)cs1	–	–	–	–	–	69
CN1CCN(c2nc(-c3ccccc3)nc(-c3ccccc3)c2C#N)CC1	–	–	–	–	–	–
O=C(N[C@@H](Cc1ccccc1)C(=O)O)c1ccncc1	94.4	–	–	–	–	–
SMILES	Mcl1-Bid inh	m-calpain inh	Mcl-1 Bim block	14-3-3 Bad PPI	NCF1 inh	Mcl1-Noxa inh
C#CCNC(=O)C1=C[C@@H](c2ccc(C(F)(F)F)cc2)C[C@@H](OCCCCO)O1	–	–	–	–	–	–
C=CCC1(/C=N/O)CCOC(C)(C)C1 (stereo unspecified)	98	–	·	–	64	–
Oc1ccc(/C=N/Nc2ccnc3cc(Cl)ccc23)cc1O	–	–	·	–	–	95
COc1ccc(NS(=O)(=O)c2cccc(NC(=O)CCC(=O)c3cccs3)c2)cc1	–	–	–	–	–	–
N#Cc1c(-c2ccccc2)nc(-c2ccccc2)nc1N1CCOCC1	50.9	–	–	–	–	–
CCOC(=O)C1CCN(C(=O)Nc2ccc3nc(-c4ccco4)c(-c4ccco4)nc3c2)CC1	–	–	–	–	–	97
COc1ccc(-c2csc3ncn(-c4ccccc4)c(=O)c23)cc1OC	–	–	–	–	–	–
Cc1ccc(C(=O)N/C(=C\c2ccc(C(C)C)cc2)C(=O)NCCCN2CCOCC2)cc1	–	–	–	–	–	51.1
CCN1C(=O)/C(=C/c2cccs2)S/C1=N\S(=O)(=O)c1ccc(C)cc1	–	–	–	–	–	–
COC(=O)C1CSC(C(=O)OC)N1C(=O)CN1CCN(c2ccc(OC)cc2)CC1 (stereo unspecified)	–	–	–	–	–	–
COc1cc2nc(C3CCC3)n(NC(=O)c3ccco3)c(=O)c2cc1OC	–	–	–	–	–	–
CC(=O)NCCn1c(SCc2ccccc2F)nc2ccccc2c1=O	–	–	–	–	–	–
Cc1ccccc1OCCSc1nc2ncnc(N)c2[nH]1	–	–	–	–	–	–
Cc1ccc(S(=O)(=O)Oc2ccccc2/C=N/Nc2ccc(C(=O)O)cc2)cc1	–	–	·	–	–	–
Cc1ccccc1-n1nc(-c2cccnc2)cc1C(=O)NN	–	–	–	–	–	–
CCOc1ccc(N2C(=O)CCC2=O)cc1	–	–	–	–	–	–
CCn1c(SCc2nc3sc(C(=O)O)c(C)c3c(=O)[nH]2)nc2ccccc21	–	–	–	–	–	77.1
CCOc1ccc(Nc2ncnc3c2cnn3-c2ccccc2)cc1	–	–	–	–	–	–
COc1ccc(NC(=O)Nc2nnc(CC(=O)NCc3ccccc3)s2)cc1	91.0	–	–	–	–	–
O=C(NCCCn1ccnc1)C(=O)NC1CCCCC1	–	–	–	–	–	–
COCCCNC(=O)CSc1ccsc1[N+](=O)[O-]	–	–	–	–	–	–
COCCn1c(SCc2ccccc2F)nc2ccccc2c1=O	–	51.0	–	–	–	–
O=C(COc1ccccc1[N+](=O)[O-])Nc1ccc(NC(=O)c2cc3ccccc3o2)cc1	–	–	–	89.6	32.0	–
Fc1cc(F)c2nc(Nc3nc4cc5c(cc4s3)OCO5)sc2c1	91	–	–	95[fluorescence artefact?]	–	99
O=C(NC(Cc1ccccc1)C(=O)O)c1ccc(S(=O)(=O)N2CCCCC2)cc1 (stereo unspecified)	99.2	–	–	–	–	–
SMILES	Mcl1-Bid inh	m-calpain inh	Mcl-1 Bim block	14-3-3 Bad PPI	NCF1 inh	Mcl1-Noxa inh
CCCCN1C=CC(=C2C(=O)c3ccccc3C2=O)C=C1	–	–	–	–	–	–
O=C(COc1ccccc1C(=O)N/N=C\c1ccc(O)c(O)c1)N/N=C/c1ccc(O)c(O)c1	–	–	–	–	–	99.8
COC(=O)c1c(NC(=O)CN2C(=O)NC3(CCC(C(C)(C)C)CC3)C2=O)sc2c1CCCCC2 (stereo unspecified)	–	–	–	–	–	–
CC(C)N(C(=S)Nc1cccnc1)c1ccccc1	–	–	·	–	–	–
O=C(O)c1ccc(-n2cccc2/C=C2/NC(=O)N(c3cccc(Cl)c3)C2=O)cc1	–	–	–	80	–	74
CCOc1cc(Br)c(Br)c(C=Nc2ccc(NC(C)=O)cc2)c1O	–	–	–	–	–	51.0
O=C(CN1CCN(Cc2ccccc2Cl)CC1)N/N=C/c1ccccn1	–	–	·	–	–	69.2

Source: PubChem (several laboratories)
